Screening results as filed in PubChem.
GLP1R inv ag = qHTS of GLP-1 Receptor Inverse Agonists (Inhibition Mode); HEK293 GLP-1R CRE-luciferase, luminescence, 24 h; GLP-1R form is constitutively active; Potency, µM (top dose mostly 38.3 µM), usual class: inhibitors; 410,000 tested, 1.6% active; Glucagon-like peptide 1 receptor (Homo sapiens), P43220; further: nearly all actives have a fitted effect of over 55% in size
Target sequence (P43220 whole entry, looked up): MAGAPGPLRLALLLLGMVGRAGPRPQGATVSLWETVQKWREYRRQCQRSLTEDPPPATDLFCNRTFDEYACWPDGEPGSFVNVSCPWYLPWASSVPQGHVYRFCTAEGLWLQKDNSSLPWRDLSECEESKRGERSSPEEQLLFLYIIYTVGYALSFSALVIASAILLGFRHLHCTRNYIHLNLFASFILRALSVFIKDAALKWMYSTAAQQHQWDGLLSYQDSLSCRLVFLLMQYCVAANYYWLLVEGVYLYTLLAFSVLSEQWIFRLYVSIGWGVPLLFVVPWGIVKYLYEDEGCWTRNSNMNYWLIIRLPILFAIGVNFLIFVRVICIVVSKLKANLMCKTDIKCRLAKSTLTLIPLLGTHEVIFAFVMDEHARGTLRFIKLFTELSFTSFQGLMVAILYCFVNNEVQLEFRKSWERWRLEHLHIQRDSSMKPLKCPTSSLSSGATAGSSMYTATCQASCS
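HEK293 cells stably co-expressing constitutively active GLP-1R and a cAMP-responsive luciferase reporter were seeded in DMEM with 10% Nu serum, given compounds after 12 h, and incubated 24 h at 37 deg C. Luminescence was then read.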
ClpP mod = qHTS Assay for Activators of ClpP | ATP-dependent Clp protease proteolytic subunit (Bacillus subtilis (strain 168)), P80244 | purified B. subtilis ClpP, FRET peptide cleavage, 20 min | Potency, µM (doses to about 57.5 µM) | 340,000 tested, 1.9% active | AID 651965, 2013; active means well fitted falling curve with a large enough effect; inconclusive means small, poorly fitted or top-dose-only effect; inactive means no such curve, though single readings can be large or run the other way; further: the source files actives as falling curves though it sought activators and does not explain the sign; nearly all actives have a fitted effect of over 65% in size
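Buffer: 100 mM Tris/HCl pH8, 100 mM KCl, 0.05% low protease BSA, 2.5% glycerol, 0.01% Tween-20. ClpP 10 microg/mL final; 20 min RT; delta FRET normalized to ADEP and DMSO controls.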
GLP-1R agonist = qHTS of GLP-1 Receptor Agonists | Glucagon-like peptide 1 receptor (Homo sapiens), P43220 | HEK293 GLP-1R CRE-luciferase, luminescence, 4-6 h; cells express a hypersensitive GLP-1R form | Potency, µM (highest dose often 45.6 µM), hits mostly activators | 380,000 tested, 0.007% active | AID 624172, 2012
GLP1R cytotox = qHTS of GLP-1 Receptor Inverse Agonists: Cytotox Screen; AID 624418, 2012; Potency, µM (highest dose often 38.3 µM), actives largely listed as inhibitors; 410,000 tested, 0.13% active; HEK293 cAMP-luciferase reporter cells, luminescence, 24 h;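 further: loss of luciferase light is scored as toxicity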
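To flag toxic compounds, the library was rerun on cells for 24 hr at 37 deg C and 5% CO2. Viability-linked luminescence was captured 12 min after adding luciferase detection reagent.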
Of the large screens only hits and unclear results are named; the others gave an inactive call; ! = not confirmed by another sample. Shown are actives, neighbours in structure and some others; about 3.2% of the full set was active somewhere. Unless noted, the call rests on the fitted dose curve; in most records, active means well fitted curve in the direction sought with a large enough effect; inconclusive means small, poorly fitted or top-dose-only effect, or another doubt; inactive means no such curve, though single readings can be large; an effect the other way counts as inactive or inconclusive.

Cc1ccc(C(=O)CC2(O)C(=O)N(CCc3ccccc3)c3ccc(Br)cc32)o1 (centres undefined)	GLP1R inv ag 7.9µM
CCOC(=O)c1c(C)[nH]c(C)c1S(=O)(=O)NCC(=O)N1CCN(c2ccccc2OC)CC1	none (no result: GLP-1R agonist)
CC1=C(C(=O)Nc2cc(C)ccn2)C(c2ccc(C)cc2)C2=C(CCCC2=O)N1 (centres undefined)	ClpP mod 28.2µM
O=C(NCc1ccccc1Cl)c1ccc(CS(=O)(=O)c2ccccc2)o1	none (no result: ClpP mod)
CC1(C(=O)NCc2cccc(C(F)(F)F)c2)CCN1CCc1ccccc1 (centres undefined)	GLP1R inv ag inconclusive
Cc1ccccc1Cn1ccc(NC(=O)c2nn(C)cc2[N+](=O)[O-])n1	ClpP mod 28µM
Nc1nc(N)c2c(Oc3ccc(F)cc3)cccc2n1	none (no result: GLP1R inv ag, GLP-1R agonist, GLP1R cytotox)
NC(=O)COc1ccccc1C(=O)Nc1ccccc1	none (no result: GLP1R inv ag, GLP-1R agonist, GLP1R cytotox)
Cc1cc(N)ccc1-n1c(C)ccc1C	ClpP mod 32µM
COCCCNc1oc(/C=C/c2cc(OC)c(OC)c(OC)c2)nc1C#N	none (no result: GLP-1R agonist)
CCN1CCN(CCCNC(=O)Cn2nc(C)n3c(cc4c(OC)cccc43)c2=O)CC1	none (no result: GLP-1R agonist)
Cc1cc(NS(=O)(=O)c2ccc(NC(=O)c3ccccc3F)cc2)no1	none
COc1cccc(C(=O)NC(=S)Nc2ccccc2N2CCCC2)c1	GLP1R inv ag 5µM, GLP1R cytotox inconclusive (no result: ClpP mod)
CC(C)c1ccc(NC(c2nnc(-c3ccccc3)o2)c2ccc(F)cc2Cl)cc1 (centres undefined)	none (no result: GLP-1R agonist)
Cc1nc(N2CCCC2)c2c(C(=O)Nc3ccc(Br)cc3F)c(C)oc2n1	GLP1R inv ag inconclusive (no result: GLP-1R agonist)
CCN(CC)c1ccc(/C=C/c2c(C)cnc3ccccc23)cc1	none (no result: GLP1R inv ag, GLP-1R agonist, GLP1R cytotox)
CC(=O)Nc1ccc(-c2nc3ccccc3c(=O)o2)cc1	none (no result: ClpP mod)
CC(C)c1ccc(NC(=O)Cn2c(=O)n(CCc3ccccc3)c(=O)c3ccccc32)cc1	none
CC1CCN(C(=O)CSc2nc3c(c(=O)n2C)SCC3)CC1	ClpP mod 28µM
CCOc1ccccc1N1CCN(C(=S)NCc2ccc(Cl)cc2)CC1	GLP1R inv ag 11µM
CC1CC(C)CN(C(=S)Nc2ccc(SC(F)F)cc2)C1 (centres undefined)	GLP1R inv ag inconclusive, ClpP mod 28µM, GLP1R cytotox inconclusive
OC(CNC1CCCCCC1)COc1cccc2ccccc12 (centres undefined)	GLP1R inv ag 11µM, GLP1R cytotox inconclusive
Cc1ccc(NC(=O)CSc2nnc(COc3ccc(Cl)cc3)o2)cc1	none (no result: GLP-1R agonist)
Cc1cccc(-n2ncc3c(NCCCN4CCCC4=O)ncnc32)c1	ClpP mod 28µM
CCOC(=O)c1cnc2cc(C(F)(F)F)ccc2c1N1CCN(c2ccc(F)cc2)CC1	none (no result: GLP-1R agonist)
CCc1ccc(C(=O)c2cn(CC(=O)Nc3ccc(F)cc3)c3ccc(F)cc3c2=O)cc1	GLP1R inv ag inconclusive
CC(C)CCNC(=O)C(c1cccnc1)N(Cc1ccccc1)C(=O)Cn1nnc2ccccc21 (centres undefined)	none
CCC(C)(C)NC(=O)c1ccccc1Oc1ccccc1	GLP1R inv ag 14µM (no result: ClpP mod)
COc1ccc(OC)c(C(c2nnnn2C2CCCC2)N2CCN(c3ccccc3F)CC2)c1 (centres undefined)	GLP1R inv ag inconclusive, ClpP mod 25µM
O=C(Nc1nccs1)c1ccccc1N=Cc1ccccc1	GLP1R inv ag inconclusive, ClpP mod 28µM
COc1ccc(Cc2nc3c4c(ncn3n2)Oc2c(ccc3ccccc23)C4c2ccc(OC)c(OC)c2)cc1 (centres undefined)	ClpP mod inconclusive
Cc1ccccc1Nc1nnc(SCC(=O)Nc2ccccc2[N+](=O)[O-])s1	ClpP mod 32µM
CC(C)C(=O)Nc1ccc2c(c1)C(=O)N(CCC(=O)O)C2=O	ClpP mod 28µM
CCn1cc(CN2CCN(Cc3ccccc3)C(CCO)C2)c2ccccc21 (centres undefined)	GLP1R inv ag 10µM (no result: ClpP mod)
O=C(c1ccc2c(c1)N(Cc1ccccc1)C(=O)c1ccccc1S2(=O)=O)N1CCCCCC1	none (no result: GLP-1R agonist)
CCOC(=O)c1c(C)[nH]c(CCC(=O)Nc2ccc(C)c(F)c2)c1C	none (no result: GLP-1R agonist)
